Screen size: about 5,500 compounds; about 2,000 (36%) were called active. Roughly 18% stayed inconclusive and do not appear here. Rule as the data show it: active = normalized growth mostly below about 0.91 (no sharp cut-off); inconclusive = no clear call, values can overlap the other calls; inactive = mostly above about 0.92. This is one part of the list.
Test: chemical genetic growth profiling, strain panel (AID 1159580);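 also: tested at 20 µM; growth read once vehicle control cultures reached saturation at 30 °C; 1 = growth at the plate median or of vehicle wells; lower values mean less growth of the strain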
Details: growth OD

Measured: normalized growth

CC(=O)O[C@H]1C[C@@H](OC(C)=O)C(C)(C)C2CC(=O)[C@]3(C)C(CC[C@@]4(C)[C@H](C(=O)O)OC(=O)C5OC543)[C@]21C (stereo partly specified)
inactive: S. cerevisiae deletion strains, locus YJR066W, strain TOR1, active compounds read low 0.96 | S. cerevisiae deletion strains, locus YKL009W, strain mrt4, active compounds read low 0.996 | S. cerevisiae deletion strains, locus YKL068W, active compounds read low 0.988 | S. cerevisiae deletion strains, locus YKL085W, strain MDH1 (second series), active compounds read low 1 | S. cerevisiae deletion strains, locus YKL085W, strain MDH1, active compounds read low 1 | S. cerevisiae deletion strains, locus YKL160W, strain elf1, active compounds read low 0.99 | S. cerevisiae deletion strains, locus YKL190W, strain CNB1, active compounds read low 0.987 | S. cerevisiae deletion strains, locus YKR001C, strain vps1, active compounds read low 1.01 | S. cerevisiae deletion strains, locus YKR026C, strain gcn3, active compounds read low 1 | S. cerevisiae deletion strains, locus YKR091W, strain srl3, active compounds read low 0.978 | S. cerevisiae deletion strains, locus YLL001W, strain dnm1, active compounds read low 1 | S. cerevisiae deletion strains, locus YLL026W, active compounds read low 0.981 | S. cerevisiae deletion strains, locus YLL041C, strain sdh2, active compounds read low 0.989 | S. cerevisiae deletion strains, locus YLR027C, strain aat2, active compounds read low 1 | S. cerevisiae deletion strains, locus YLR039C, strain RIC1, active compounds read low 1.06 | S. cerevisiae deletion strains, locus YLR058C, strain SHM2, active compounds read low 0.985 | S. cerevisiae deletion strains, locus YLR102C, strain apc9, active compounds read low 1 | S. cerevisiae deletion strains, locus YLR113W, strain HOG1, active compounds read low 0.968 | S. cerevisiae deletion strains, locus YLR221C, strain rsa3, active compounds read low 1.01 | S. cerevisiae deletion strains, locus YLR258W, strain gsy2, active compounds read low 0.995 | S. cerevisiae deletion strains, locus YLR262C, strain YPT6 (second series), active compounds read low 0.978 | S. cerevisiae deletion strains, locus YLR262C, strain YPT6, active compounds read low 1.05 | S. cerevisiae deletion strains, locus YLR268W, strain sec22, active compounds read low 0.954 | S. cerevisiae deletion strains, locus YLR320W, strain mms22, active compounds read low 1.02 | S. cerevisiae deletion strains, locus YLR342W, strain FKS1 (second series), active compounds read low 0.972 | S. cerevisiae deletion strains, locus YLR342W, strain FKS1, active compounds read low 1.01 | S. cerevisiae deletion strains, locus YLR357W, strain rsc2, active compounds read low 1 | S. cerevisiae deletion strains, locus YLR370C, strain arc18, active compounds read low 0.981 | S. cerevisiae deletion strains, locus YLR371W, strain rom2, active compounds read low 0.985 | S. cerevisiae deletion strains, locus YLR384C, strain iki3, active compounds read low 0.998 | S. cerevisiae deletion strains, locus YLR418C, strain cdc73, active compounds read low 1.07 | S. cerevisiae deletion strains, locus YML016C, strain PPZ1, active compounds read low 0.976 | S. cerevisiae deletion strains, locus YML032C, strain rad52, active compounds read low 0.981 | S. cerevisiae deletion strains, locus YML120C, strain ndi1, active compounds read low 0.993 | S. cerevisiae deletion strains, locus YML124C, strain tub3, active compounds read low 0.989 | S. cerevisiae deletion strains, locus YMR058W, strain fet3, active compounds read low 0.982 | S. cerevisiae deletion strains, locus YMR078C, strain ctf18, active compounds read low 0.975 | S. cerevisiae deletion strains, locus YMR125W, strain sto1, active compounds read low 0.98 | S. cerevisiae deletion strains, locus YMR129W, active compounds read low 0.976 | S. cerevisiae deletion strains, locus YMR205C, strain PFK2, active compounds read low 1.01 | S. cerevisiae deletion strains, locus YMR223W, strain ubp8, active compounds read low 0.993 | S. cerevisiae deletion strains, locus YMR231W, strain pep5, active compounds read low 0.991 | S. cerevisiae deletion strains, locus YMR307W, strain GAS1, active compounds read low 0.984 | S. cerevisiae deletion strains, locus YNL067W, strain RPL9B, active compounds read low 1.04 | S. cerevisiae deletion strains, locus YNL071W, strain lat1, active compounds read low 1.01 | S. cerevisiae deletion strains, locus YNL128W, strain TEP1, active compounds read low 0.951 | S. cerevisiae deletion strains, locus YNL153C, strain GIM3, active compounds read low 1.02 | S. cerevisiae deletion strains, locus YNL183C, strain NPR1, active compounds read low 0.972 | S. cerevisiae deletion strains, locus YNL209W, strain ssb2, active compounds read low 0.982 | S. cerevisiae deletion strains, locus YNL233W, strain BNI4, active compounds read low 1.03 | S. cerevisiae deletion strains, locus YNL248C, strain rpa49, active compounds read low 0.964 | S. cerevisiae deletion strains, locus YNL250W, strain rad50, active compounds read low 0.993 | S. cerevisiae deletion strains, locus YNL271C, strain bni1, active compounds read low 0.996 | S. cerevisiae deletion strains, locus YNL298W, strain CLA4, active compounds read low 0.99 | S. cerevisiae deletion strains, locus YNL307C, strain MCK1, active compounds read low 0.999 | S. cerevisiae deletion strains, locus YNL322C, strain KRE1 (second series), active compounds read low 1.01 | S. cerevisiae deletion strains, locus YNR049C, strain mso1, active compounds read low 0.972 | S. cerevisiae deletion strains, locus YNR052C, strain pop2, active compounds read low 1.03 | S. cerevisiae deletion strains, locus YOL012C, strain htz1 0.975 | S. cerevisiae deletion strains, locus YOL147C, strain pex11, active compounds read low 0.992 | S. cerevisiae deletion strains, locus YOR001W, strain rrp6, active compounds read low 1.01 | S. cerevisiae deletion strains, locus YOR061W, strain CKA2, active compounds read low 0.964 | S. cerevisiae deletion strains, locus YOR069W, strain VPS5, active compounds read low 0.99 | S. cerevisiae deletion strains, locus YOR070C, strain gyp1, active compounds read low 1 | S. cerevisiae deletion strains, locus YOR080W, strain dia2, active compounds read low 0.983 | S. cerevisiae deletion strains, locus YOR083W, strain WHI5, active compounds read low 1.01 | S. cerevisiae deletion strains, locus YOR106W, strain vam3, active compounds read low 0.982 | S. cerevisiae deletion strains, locus YOR136W, strain idh2, active compounds read low 0.985 | S. cerevisiae deletion strains, locus YOR144C, strain elg1, active compounds read low 0.994 | S. cerevisiae deletion strains, locus YOR184W, strain ser1, active compounds read low 0.968 | S. cerevisiae deletion strains, locus YOR231W, strain MKK1, active compounds read low 1.02 | S. cerevisiae deletion strains, locus YOR265W, strain rbl2, active compounds read low 1 | S. cerevisiae deletion strains, locus YOR270C, strain vph1, active compounds read low 1.02 | S. cerevisiae deletion strains, locus YOR290C, strain snf2, active compounds read low 0.969 | S. cerevisiae deletion strains, locus YOR316C, strain cot1, active compounds read low 0.986 | S. cerevisiae deletion strains, locus YPL051W, strain arl3, active compounds read low 0.99 | S. cerevisiae deletion strains, locus YPL078C, strain atp4, active compounds read low 0.985 | S. cerevisiae deletion strains, locus YPL106C, strain sse1, active compounds read low 1 | S. cerevisiae deletion strains, locus YPL240C, strain hsp82, active compounds read low 0.993 | S. cerevisiae deletion strains, locus YPL256C, strain CLN2, active compounds read low 1.01 | S. cerevisiae deletion strains, locus YPR119W, strain clb2, active compounds read low 0.994 | S. cerevisiae deletion strains, locus YPR141C, strain kar3, active compounds read low 0.986 | S. cerevisiae deletion strains, locus YPR163C, strain tif3, active compounds read low 0.998 | S. cerevisiae deletion strains, locus YPR167C, strain met16, active compounds read low 0.988 | S. cerevisiae deletion strains, strain wtn01, active compounds read low 0.983 | S. cerevisiae strains, strain wild type, active compounds read low 0.974

Reference: PubChem BioAssay AID1159580 (chemical genetic matrix, 2015)
